An excerpt weighted towards active compounds, which were near 2.2% of everything screened.
Abeta rescue – compounds reversing amyloid beta toxicity in yeast; yeast expressing A-beta42, growth rescue, OD600, 48 h; response scale: 0% DMSO, 100% iron-clioquinol control; AID 1347071; 410,000 tested, 0.063% active; Potency, µM (top dose mostly 46.1 µM), most hits filed as activators; further: nearly all actives have a fitted effect of over 55% in size
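Growth rescue measured by 600 nm absorbance after 48 h yeast culture at 30 C with compound. Values normalized between DMSO and an equimolar ferric chloride plus clioquinol control.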
TDP-43 yeast inh – inhibitors of TDP-43 toxicity in yeast. TDP-43 expressing yeast growth rescue, BacTiter-Glo, 24 h. Potency, µM (top dose mostly 46.1 µM), inactives show top-dose growth rescue (activation), most hits filed as activators. 410,000 tested, 1.8% active; further: % of control where 0% means no effect; nearly all actives have a fitted effect of over 50% in size
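Readout is BacTiter-Glo luminescence of cell growth, so inhibitors register as activators. TDP-43-expressing yeast at OD600=0.02 in galactose medium, after raffinose pregrowth to mid-log, were incubated with compound for 24 hr at 30 deg C.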
FUS yeast rescue – FUS proteinopathy suppression in yeast; 390,000 tested, 0.24% active; Potency, µM (titrated, usually from 76.6 µM), hits mostly activators; S. cerevisiae FUS-expressing, growth rescue, OD600, 24 h;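 further: plate controls were DMSO vehicle for no effect and reference control for full effect; nearly all actives have a fitted effect of over 55% in size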
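Quantitative HTS measuring growth restoration of FUS-toxic yeast. Galactose-induced cells (OD 0.005) were exposed 24hr at 30C to compounds at several concentrations, then absorbance at 600 nm was recorded.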
aSyn yeast inh – rescues yeast growth from alpha-synuclein toxicity | 370,000 tested, 0.14% active | Potency, µM (highest dose often 46.1 µM), without a hit: at the top dose growth rescue (activation), actives largely listed as activators | AID 652106 | Yeast expressing alpha-synuclein, growth rescue, BacTiter-Glo, 24 h; further: % of control where 0% means no effect; nearly all actives have a fitted effect of over 65% in size
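Galactose-induced alpha-syn yeast (OD600=0.02, raffinose-pregrown) + pinned cpd, 24 hr, 30 deg C; growth by BacTiter-Glo luminescence. Growth restoration scores as activation.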
Mito fusion yeast – blocks mitochondrial division or promotes mitochondrial fusion. 320,000 tested, 0.23% active. Potency, µM (doses to about 46.1 µM), for inactives: top-dose growth rescue (activation), actives largely listed as activators. S. cerevisiae fusion-defective mutant growth rescue, CellTiterGlo 48 h; further: % of control where 0% means no effect; nearly all actives have a fitted effect of over 45% in size
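Compounds are tested for their ability to restore growth of mitochondrial fusion-defective yeast strains at non-permissive 37C in YPEG medium over 48 hours. Viability is quantified by luciferase luminescence.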
* marks the source's active call; other numbers are inactive results; i = inactive; u = inconclusive; x = not tested or not shown; [ ] = dose if it differs, or a comment. The call rests on the fitted dose curve; in most records, active means well fitted curve in the direction sought with a large enough effect; inconclusive means small, poorly fitted or top-dose-only effect, or another doubt; inactive means no such curve, though single readings can be large; an effect the other way counts as inactive or inconclusive. Potency means the concentration at half of the fitted maximal effect.

SMILES	Abeta rescue	TDP-43 yeast inh	FUS yeast rescue	aSyn yeast inh	Mito fusion yeast
CC(=O)c1ccc(OCc2cc(C(=O)NC(C)c3cnn(C)c3)no2)cc1 (stereo not drawn)	i	16%	i	3%	-2%
CCc1ccc(NC(=O)NCCc2c(C)nn(C)c2C)cc1	i	22%	i	x	x
O=[N+]([O-])c1ccccc1Oc1ccc(Cl)c2cccnc12	i	20µM*	i	u	2%
O=C(C1COc2ccccc2O1)N1CCN(c2nc3ccccc3s2)CC1 (stereo not drawn)	i	11µM*	i	7%	1%
N/C(Cc1ccc(Cl)cc1Cl)=N\OC(=O)c1ccccc1F	i	-94%	i	-78%	0%
C[C@H]1[C@@H](c2ccccc2)OC(O)([C@H](Cc2ccccc2)NC(=O)OC(C)(C)C)CN1C (stereo partly drawn)	x	x	i	x	x
CCOC(=O)Cc1ccc(NS(=O)(=O)c2ccc(SC)cc2)cc1	i	2%	i	6%	13%
COC(=O)C1=C(C)NC(C)=C([N+](=O)[O-])C1c1ccccc1C(F)(F)F (stereo not drawn)	i	13%	i	4%	13µM*
COc1ccc(NC(=O)C2CCCN(c3nnc(C)c4c(C)n(-c5ccccc5)nc34)C2)cc1Cl (stereo not drawn)	i	10%	u	x	x
COc1cccc(NC(=O)c2csc3c2CCCC3)c1	i	18µM*	i	-7%	-1%
Cc1cccc(N2CCN(C(=O)Cn3ncc4c3-c3ccccc3OC4)CC2)c1C	i	18µM*	u	x	x
Cc1ccc(S(=O)(=O)NCCC(=O)Nc2ccc(C)cc2C(=O)c2ccccc2)cc1	i	22µM*	i	19%	25%
Cc1cccc(Cc2c(C)nc3c(C(=O)NCc4ccco4)cnn3c2C)c1	i	5%	13µM*	10%	2%
OC(Cn1cncn1)c1ccc(Cl)cc1 (stereo not drawn)	i	-19%	i	13%	-4%
O=C1C(=O)N(Cc2ccc(-c3ccccc3)cc2)c2ccc(OC(F)(F)F)cc21	x	x	i	x	x
O=C(Nc1ccno1)Nc1ccc(Cl)cc1Cl	i	14µM*	i	-12%	9%
Cc1ccccc1NC(=O)Nc1nnc(N2CCCCCC2)s1	i	22%[9.22 µM]	i	x	x
N/C(Cc1cccc2ccccc12)=N\OC(=O)COc1ccccc1	i	22µM*	x	-24%	9%
CCOC(=O)c1c(S(=O)(=O)N2CCCC(C(=O)Nc3ccc(C)cc3C)C2)c(C)n(CC)c1C (stereo not drawn)	i	-3%	i	x	x
O=[N+]([O-])c1ccc(Cl)c2cccnc12	i	-18%[0.397 µM]	i	1%	-3%
COC(=O)C1CN(Cc2ccc(OC)cc2)CCS(=O)(=O)N1Cc1ccccc1 (stereo not drawn)	x	x	i	x	x
COc1ccc2[nH]c3c(=O)n(CCCCC(=O)N4CCCC4)c(=S)[nH]c3c2c1	i	-13%	40µM*	0%	1%
CCNc1ccc(C(=O)Nc2ccc3nc(C)sc3c2)cc1[N+](=O)[O-]	i	20%	i	3%	35µM*
COc1ccc(C(=O)NNC(=S)NC(=O)c2ccc(Br)o2)cc1OC	i	3.5µM*	i	8%	-12%
COc1ccc(/C=C/C(=O)Oc2ccc(C)c(C)c2)cc1OC	i	-15%	u	-16%	15%
SMILES	Abeta rescue	TDP-43 yeast inh	FUS yeast rescue	aSyn yeast inh	Mito fusion yeast
COC(=O)c1cc(-c2ccc(C)cc2)c2c(=O)n(C)c(=O)n(C)c2n1	i	14%	i	x	x
CCCCC(=O)N(C)c1c(CC)nc2c(OCC(=O)c3ccc(Cl)cc3Cl)cccn12	i	6%	32µM*	-11%	x
O=C(Nc1cc(C(=O)N2CCN(c3ccccc3)CC2)ccc1Cl)c1cccs1	i	13µM*	x	-7%	x
Cc1ccc(SC2=C(C(=O)O)CCCC2)cc1	i	10µM*	i	24%	29%
COc1ccc(N(C(=O)/C=C\C(=O)Nc2ccc(Cl)cc2)C(C(=O)NCc2ccco2)c2ccc(C)cc2)cc1 (stereo not drawn)	i	11%	u	x	x
CC(=O)Nc1cc(O)c2nonc2c1O	x	x	x	-41%	x
CC1(NC(=O)c2ccc(C#Cc3cccc(F)c3)cn2)COC1	x	x	i	x	x
CC1CCc2sc3nc(NCc4ccco4)n4ncnc4c3c2C1 (stereo not drawn)	i	25µM*	i	0%	4%
O=C(COc1ccccc1Cl)Nc1nc2c(s1)CCCC2	i	11µM*	i	x	x
OC(c1ccccc1)(c1ccccc1)C1CCN(CCCNc2cccc(Br)c2)CC1	x	x	i	x	x
Cc1oc(-c2ccccc2Cl)nc1CSCC(=O)NC1CCCC1	i	u	i	3%	7%
COc1ccc(CN(CCCN)c2ccc(Br)cn2)cc1	x	x	x	-3%	x
CC(C)CN1CN(Cc2ccco2)CNC1=S	i	-6%	x	13%	-1%
COc1ccc(OC)c(NC(=O)Cn2cnc3sc(C)c(S(=O)(=O)N4CCN(c5ccccc5OC)CC4)c3c2=O)c1	i	17%	i	x	x
COc1cc(C=C(c2nc3ccccc3s2)c2nc3ccccc3s2)ccc1O	i	-5%[0.397 µM]	i	4%	16µM*
CN1CCCC1CCSc1ncccc1-c1nc2ccccc2[nH]1 (stereo not drawn)	x	x	i	x	x
CC(C)(C)c1ccc(C(=O)NC(=S)NNC(=O)COc2ccccc2)cc1	i	13µM*	i	u	-4%
N/C(=N\OC(=O)c1ccc(Cl)c([N+](=O)[O-])c1)c1ccccn1	i	16µM*	i	-6%	1%
COc1cc(-c2nc(C)c(C(C)=O)n2O)ccc1OCC(=O)Nc1ccc(F)cc1	i	19%	i	-6%	-6%
Cc1cc(Nc2ccc(Br)cc2)n2nc(-c3ccccc3C)nc2n1	i	14µM*	i	x	x
O=C(CC(c1ccccc1)c1ccccc1)OCn1nnc2ccccc2c1=O	i	18µM*	i	14%	13%

Screens: PubChem BioAssay, National Center for Advancing Translational Sciences (NCATS)
